The record followed here is PubChem BioAssay (EPA / NIEHS).

Structures are written as SMILES. Activity calls are given as the source filed them. The calls were made as follows: active = hit-call score of the fitted dose curve at least 0.9, where 1 is the maximum; inactive = score below 0.9.

Read-out in this test: Interleukin-8 (IL8), CXCL8 (gene 3576)
Put plainly: BSK_3C_IL8: BioMAP Diversity Plus: 3C Assay for Interleukin-8 (IL8) Biomarker Activity (AID 2283020). As to conditions: primary human endothelial cells (HUVEC); actives raise or lower the signal. How it is done: BSK_3C is a cell-based, multiplexed-readout assay that uses umbilical vein endothelium, a human vascular primary cell, with measurements taken at 24 hours after chemical dosing in a 96-well plate.BSK_3C_IL8 is an assay component measured in the BSK_3C assay. It measures IL-8 antibody related to regulation of gene expression using ELISA technology.Data from the assay component BSK_3C_IL8 was analyzed into 1 assay endpoint. This assay endpoint, BSK_3C_IL8, was analyzed with bidirectional fitting relative to DMSO as the negative control and baseline of activity. Using a type of binding reporter, gain or loss-of-signal activity can be used to understand changes in the signaling as they relate to the gene CXCL8. Furthermore, this assay endpoint can be referred to as a primary readout, because this assay has produced multiple assay endpoints where this one serves a signaling function. To generalize the intended target to other relatable targets, this assay endpoint is annotated to the cytokine intended target family, where the subfamily is interleukins.
The levels of cell surface (or secreted, indicated by the prefix "s") biomarker endpoints were measured by ELISA. Overt cytotoxicity to cells in confluent adherent cultures (all systems other than the BT system) was assessed by measuring total protein levels using sulforhodamine B (SRB) staining in parallel cultures at the time of biomarker measurements, indicated as SRB endpoints. For proliferation assays for adherent cell types, individual cell types are cultured at sub-confluence and relative cell numbers quantified by SRB staining at time points optimized for each system (48 h: 3C and CASM3C systems; 72 h: BT and HDF3CGF systems; 96 h: SAg system). SRB was performed by staining cells with 0.1% SRB after fixation with 10% TCA and reading wells at 560 nm.Viability and proliferation of PBMC (T cells) was quantified by Alamar Blue reduction for the SAg and BT systems. For PBMC viability (referred to as PBMC Cytotoxicity within the assay endpoint names), cells were plated (75,000/well in a 96-well plate) and then chemical samples added for 1 h before addition of activators, SEB and TSST-1 (20 ng/mL final concentration each). Cells were incubated for 90 h. Then, Alamar Blue (20 uL/well) (Invitrogen, Cat DAL1100) was added for 6 h, and the plates were read with a fluorescence microplate reader at 546/580 nm (excitation/emission). For PBMC proliferation, cells were plated and activated as above but incubated for only 16 h prior to addition of Alamar Blue. Plates were read after 6 h.
Regarding `O=C(Nc1ccc(Cl)cc1)Nc1ccc(Cl)c(Cl)c1`, the AC50 is 1.87 µM (active).

On to `C[C@]12CC[C@@H]3c4ccc(O)cc4CC[C@H]3[C@@H]1CC[C@H]2O`, for which the half-maximal activity concentration (AC50) is 13 µM (active). In the case of `O=C(O)c1ccccc1C(=O)OCc1ccccc1`, the result was inactive. As for `CCN(CC)C(=O)c1cc(S(=O)(=O)Cc2ccccc2)c(N2CCC(c3ccccc3)CC2)cc1N(CC)CCN(C)C`, the AC50 is 13.8 µM (active). For the compound `O=C1O[C@H]([C@@H](O)CO)C(O)=C1O`, the result was inactive.

For the compound `O=C(O)c1ccccc1-n1cc(C(=O)O)c(=O)c2cc(Nc3c(F)cc(F)cc3Cl)c(Cl)cc21`, the result was inactive. Turning to `CCO[Si](CCCNC(N)=O)(OCC)OCC`, the outcome was inactive. On to `c1ccc2n[nH]nc2c1`, for which the outcome was inactive. `c1ccc(C[n+]2cccc3ccccc32)cc1`: the outcome was inactive. For the compound `CCCOC(=O)c1cc(O)c(O)c(O)c1`, the outcome was inactive. As to `CC(C)(C)c1cc(/C=C2\SC(N)=NC2=O)cc(C(C)(C)C)c1O`, the AC50 is 30.1 µM (active). On to `CCOC(=O)O[C@H](C)OC(=O)c1ccc2c(c1)cc(C(=O)NC1CCN(C(C)C)CC1)n2Cc1cc(-c2ccc(Cl)s2)on1`, for which the AC50 was 6.77 µM (active).

On to `Clc1cc(Cl)c2c(c1)N=C1CCCCCN1C2`, for which the result was inactive. Consider `Cc1ncc(CO)c(CO)c1O`, for which the result was inactive.

Consider `Cc1occc1C(=O)Nc1ccc(C(=O)N2CCC(F)(F)/C(=C\C(=O)N3CCC(N4CCCCC4)CC3)c3ccccc32)cc1`, for which the outcome was inactive.

Take `CN(C[C@@H](CC[N+]12CCC(C3CCCCC3)(CC1)CC2)c1ccc(Cl)c(Cl)c1)C(=O)c1cc(C(F)(F)F)cc(C(F)(F)F)c1`: the AC50 is 24.3 µM (active). As for `COCC(C)OCC(C)OCC(C)O` (stereo not given), the outcome was inactive. In the case of `CC(C)(C)c1csc(-c2cc3cc(OCc4ccccc4CC(=O)O)ccc3o2)n1`, the half-maximal activity concentration (AC50) was 18.4 µM (active).

In the case of `CCCC(=O)OCCC(C)C`, the outcome was inactive. As for `CN1C(=O)N(c2ccccc2Br)Cc2cnc(Nc3ccc4c(c3)OCC(CO)O4)nc21` (stereo not given), the concentration at half-maximal activity (AC50) is 12.2 µM (active). Regarding `Cc1oc2c(NC(=O)c3c(Cl)cccc3Cl)cccc2c1C(C)(C)O`, the result was inactive. On to `O=C1c2ccccc2C(=O)N1CCc1noc(-c2ccc(CN3CCCCCC3)s2)n1`, for which the result was inactive. The same measure, in the same setting: for `Cc1ccc2oc(CN(Cc3ccccc3)C(=O)Nc3c(F)cc(F)cc3F)c(-c3ccc(Cl)cc3)c2c1` the value was “inactive”. Consider `CCCCCCCCCCCCO`, for which the AC50 was 36 µM (active).

Regarding `NC(=O)c1nc(-c2cccc(-c3cc(F)ccc3OCC(F)(F)C(F)(F)F)c2)n[nH]1`, the AC50 is 34.4 µM (active). On to `COc1cc(C(=O)NC2CCN(C)CC2)ccc1Nc1ncc2c(n1)N(C1CCCC1)CC(F)(F)C(=O)N2C`, for which the AC50 was 7.74 µM (active). As to `O=c1ccc2ccccc2o1`, the outcome was inactive. As for `Cc1cccc2ccccc12`, the result was inactive. As for `COc1ccc2cc(S(=O)(=O)N[C@H](CC(=O)N[C@H](Cc3ccc(CN4[C@H](C)CCC[C@@H]4C)cc3)C(=O)N(C)C(C)C)c3ccc4c(c3)OCO4)ccc2c1`, the AC50 was 16.3 µM (active).

As to `CCCCCc1ccc(N)cc1`, the result was inactive. As to `Clc1ccccc1C(c1ccccc1)(c1ccccc1)n1ccnc1`, the half-maximal activity concentration (AC50) is 27.2 µM (active). Take `CN(C)C(=O)C1(N2CCCCC2)CCN(CC[C@@]2(c3ccc(Cl)c(Cl)c3)CN(C(=O)c3ccccc3)CCO2)CC1`: the concentration at half-maximal activity (AC50) was 24.3 µM (active).

On to `c1ccc2ccccc2c1`, for which the result was inactive. Consider `O=c1[nH]sc2ccccc12`, for which the half-maximal activity concentration (AC50) was 14.4 µM (active). On to `CC[C@@H]1C[C@H](N(Cc2cc(C(F)(F)F)cc(C(F)(F)F)c2)C(C)=O)c2cc(C(F)(F)F)ccc2N1C(=O)OC(C)C`, for which the result was inactive. Still for that read-out and setting: for `OC12N=C(c3ccccc3)SC1Cc1cc(Cl)ccc12` (stereo not given) the value was “inactive”.

In the case of `Cc1cc2c(cc1C(F)(F)F)N(C(=O)Nc1ccc(Oc3cccnc3C)nc1)CC2`, the concentration at half-maximal activity (AC50) is 0.889 µM (active). Take `Cc1c2ccccc2c(C)c2c1ccc1ccccc12`: the half-maximal activity concentration (AC50) is 35.9 µM (active). Still for that read-out and setting: for `CCCCCCCCOC(=O)c1cc(O)c(O)c(O)c1` the value was 30.8 µM (active). On to `OCCO`, for which the result was inactive.

Broadly, the AC50 is the midpoint of the concentration-response curve, whichever way the signal moves.
